Numbering of substitutions follows the chain as printed.

We go through 12 sequences from publication PMC5700166.

Holding throughout (assay): protein-binding microarray (PBM); PBM: ~300 nM protein, 6 mM HEPES pH 7.8, 80 mM KCl, 0.5 mM EDTA, 0.5 mM EGTA, 6% glycerol, 35 ng/ul poly-dIdC, 1% milk, 1 h, room temperature; Ap Aiptasia and Nv Nematostella (sea anemones) / Co Capsaspora / Aq Amphimedon (sponge) / Dm Drosophila / Hu human; RHD is the Rel homology domain; high values mean tight binding
Conditions in all cases: dsDNA, one strand shown

Experiment [1] has as its target T1, GST-Ap-NF-kB RHD (Exaiptasia pallida (Aiptasia), UniProt A0A913YAJ5 2-422).
T1 sequence: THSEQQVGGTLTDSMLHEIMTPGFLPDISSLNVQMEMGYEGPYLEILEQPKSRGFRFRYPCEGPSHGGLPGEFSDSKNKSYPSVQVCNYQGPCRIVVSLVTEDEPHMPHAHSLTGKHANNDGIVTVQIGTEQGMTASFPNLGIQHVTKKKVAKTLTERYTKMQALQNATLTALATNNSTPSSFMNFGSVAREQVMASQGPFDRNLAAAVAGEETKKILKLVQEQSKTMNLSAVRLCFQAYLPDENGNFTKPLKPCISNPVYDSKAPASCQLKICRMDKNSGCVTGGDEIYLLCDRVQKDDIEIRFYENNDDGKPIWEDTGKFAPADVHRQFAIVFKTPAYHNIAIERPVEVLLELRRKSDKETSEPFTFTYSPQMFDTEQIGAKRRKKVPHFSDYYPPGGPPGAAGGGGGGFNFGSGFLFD

In experiment [2] the target is T2, GST-Nv-NF-kB (Cys allele) (Nematostella vectensis, UniProt E5G601 2-411).
T2 sequence: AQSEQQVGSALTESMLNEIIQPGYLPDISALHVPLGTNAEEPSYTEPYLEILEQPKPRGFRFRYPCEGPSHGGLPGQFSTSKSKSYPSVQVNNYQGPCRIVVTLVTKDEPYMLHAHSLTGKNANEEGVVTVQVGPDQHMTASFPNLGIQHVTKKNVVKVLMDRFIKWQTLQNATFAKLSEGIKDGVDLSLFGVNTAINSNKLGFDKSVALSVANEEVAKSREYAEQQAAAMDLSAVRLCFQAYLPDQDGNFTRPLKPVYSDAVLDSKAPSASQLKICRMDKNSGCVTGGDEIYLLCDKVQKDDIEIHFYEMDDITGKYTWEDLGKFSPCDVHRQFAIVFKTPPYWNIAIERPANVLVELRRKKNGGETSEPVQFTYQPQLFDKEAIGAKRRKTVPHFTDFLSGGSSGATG

Experiment [3] concerns the target T3, GST-Nv-NF-kB (Ser allele) (Nematostella vectensis, UniProt A7UNT2 2-411).
T3 sequence: T2 sequence with Q21R, C66S, S207N, E215Q, V217A, E225K, A268E, D399E

For experiment [4], the target named is T4, GST-Co-NF-kB (Capsaspora owczarzaki, UniProt F1ARL5 200-546).
T4 sequence: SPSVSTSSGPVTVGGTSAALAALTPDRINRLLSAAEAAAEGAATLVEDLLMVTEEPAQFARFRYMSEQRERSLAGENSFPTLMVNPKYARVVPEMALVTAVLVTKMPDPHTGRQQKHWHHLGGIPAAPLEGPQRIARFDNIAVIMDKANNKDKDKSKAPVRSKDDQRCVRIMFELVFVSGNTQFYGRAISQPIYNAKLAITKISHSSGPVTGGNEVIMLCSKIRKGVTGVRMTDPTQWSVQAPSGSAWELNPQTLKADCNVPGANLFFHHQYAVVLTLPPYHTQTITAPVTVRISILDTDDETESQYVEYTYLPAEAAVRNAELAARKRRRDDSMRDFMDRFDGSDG

The target of experiment [5] is T5, GST-Dm-Relish (Drosophila melanogaster, UniProt Q94527 99-473).
T5 sequence: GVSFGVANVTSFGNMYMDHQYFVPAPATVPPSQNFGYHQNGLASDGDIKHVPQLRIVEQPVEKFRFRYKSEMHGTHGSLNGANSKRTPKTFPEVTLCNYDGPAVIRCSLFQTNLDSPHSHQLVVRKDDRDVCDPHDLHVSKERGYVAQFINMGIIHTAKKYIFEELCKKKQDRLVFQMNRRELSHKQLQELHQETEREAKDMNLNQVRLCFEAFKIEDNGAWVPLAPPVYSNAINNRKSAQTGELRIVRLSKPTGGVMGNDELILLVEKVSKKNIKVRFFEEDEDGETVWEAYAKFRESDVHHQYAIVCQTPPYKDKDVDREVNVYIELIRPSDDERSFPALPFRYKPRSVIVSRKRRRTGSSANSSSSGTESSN

Experiment [6] addresses T6, GST-Aq-NF-kB (Amphimedon queenslandica, UniProt A9Y5G7 2-389).
T6 sequence: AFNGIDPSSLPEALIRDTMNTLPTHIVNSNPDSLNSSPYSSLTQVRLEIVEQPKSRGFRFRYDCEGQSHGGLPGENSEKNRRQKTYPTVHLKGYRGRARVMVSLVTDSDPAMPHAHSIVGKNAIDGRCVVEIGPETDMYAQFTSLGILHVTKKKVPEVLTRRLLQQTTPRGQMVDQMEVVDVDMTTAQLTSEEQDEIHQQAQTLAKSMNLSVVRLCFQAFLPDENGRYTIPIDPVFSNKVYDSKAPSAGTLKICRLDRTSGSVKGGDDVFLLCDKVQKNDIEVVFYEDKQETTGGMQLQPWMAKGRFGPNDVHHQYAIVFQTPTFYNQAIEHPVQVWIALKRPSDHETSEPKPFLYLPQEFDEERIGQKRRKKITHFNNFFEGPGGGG

The target in experiment [7] is GST-Hu-p50 (Homo sapiens, UniProt P19838 7-356).
GST-Hu-p50, sequence (P19838 7-356): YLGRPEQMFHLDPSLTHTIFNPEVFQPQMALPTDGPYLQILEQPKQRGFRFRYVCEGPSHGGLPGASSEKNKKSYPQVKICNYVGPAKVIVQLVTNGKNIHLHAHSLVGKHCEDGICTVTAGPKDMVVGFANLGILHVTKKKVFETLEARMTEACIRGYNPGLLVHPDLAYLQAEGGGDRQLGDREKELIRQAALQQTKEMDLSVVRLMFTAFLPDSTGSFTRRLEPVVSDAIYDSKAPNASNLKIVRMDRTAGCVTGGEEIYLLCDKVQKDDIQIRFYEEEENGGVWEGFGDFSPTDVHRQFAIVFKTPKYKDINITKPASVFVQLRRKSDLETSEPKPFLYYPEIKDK

Take “CCGATTAACATCAGGAATCTCCCTGATGTTAATCGGGTCTTGATTCGCTTGACGCTGCTG”: the binding signal in experiment [1] was 3.91 z-score; in experiment [2], 6.08 z-score; in experiment [3], 3.67 z-score; in experiment [4], 1.77 z-score; in experiment [5], 2.25 z-score; in experiment [6], 7.75 z-score. In addition, the binding signal in experiment [7] amounted to 4.69 z-score.
“CCGATTAACATCAAAATACCCCCTGATGTTAATCGGGTCTTGATTCGCTTGACGCTGCTG”: the binding signal in experiment [1] worked out at 9.02 z-score; in experiment [2], 7.56 z-score; in experiment [3], 8.62 z-score; in experiment [4] it was 7.21 z-score; in experiment [5] it was 7.72 z-score; in experiment [6], 7.21 z-score. In addition, in experiment [7], the binding signal was determined as 6.58 z-score.
Consider “CCGATTAACATCAGGGGACTACCTGATGTTAATCGGGTCTTGATTCGCTTGACGCTGCTG”, for which the binding signal is 7.56 z-score in experiment [1]; 5.88 z-score in experiment [2]; 4.89 z-score in experiment [3]; 2.47 z-score in experiment [4]; 7.3 z-score in experiment [5]; 7.36 z-score in experiment [6]. In experiment [7], this sequence had a binding signal of 4.79 z-score.
For “CCGATTAACATCAGGGGGACACCTGATGTTAATCGGGTCTTGATTCGCTTGACGCTGCTG”, the binding signal in experiment [1] is 5.64 z-score; in experiment [2], 4.46 z-score; in experiment [3] it was 4.25 z-score; in experiment [4] it was 5.26 z-score; in experiment [5], 4.25 z-score; in experiment [6], 5.46 z-score. This sequence gave a binding signal in experiment [7] of 4.49 z-score.
On to “CCGATTAACATCAAGATATTCCCTGATGTTAATCGGGTCTTGATTCGCTTGACGCTGCTG”, for which the binding signal in experiment [1] was found to be 4.46 z-score; in experiment [2], 4.57 z-score; in experiment [3], 5.05 z-score; in experiment [4], 3.05 z-score; in experiment [5], 2.34 z-score; in experiment [6], 4.02 z-score. Besides, the binding signal in experiment [7] was 2.44 z-score.
For “CCGATTAACATCAAGTTTCCCCATGATGTTAATCGGGTCTTGATTCGCTTGACGCTGCTG”, the binding signal in experiment [1] was found to be 6.19 z-score; in experiment [2], 6.87 z-score; in experiment [3], 9.07 z-score; in experiment [4], 9.1 z-score; in experiment [5], 2.4 z-score; in experiment [6], 5.26 z-score. Also, in experiment [7], the binding signal was 5.62 z-score.
“CCGATTAACATCAGATATCCCCCTGATGTTAATCGGGTCTTGATTCGCTTGACGCTGCTG”: the binding signal was 7.25 z-score in experiment [1]; 6.62 z-score in experiment [2]; 7.52 z-score in experiment [3]; 6.39 z-score in experiment [4]; 5.78 z-score in experiment [5]; 5.89 z-score in experiment [6]. Moreover, the binding signal in experiment [7] amounted to 5.59 z-score.
Consider “CCGATTAACATCAAGGGGGGTAATGATGTTAATCGGGTCTTGATTCGCTTGACGCTGCTG”, for which the binding signal was 4.04 z-score in experiment [1]; 4.87 z-score in experiment [2]; 4.3 z-score in experiment [3]; 5.42 z-score in experiment [4]; 3.36 z-score in experiment [5]; 4.75 z-score in experiment [6]. Also, in experiment [7], the binding signal worked out at 3.62 z-score.
For the sequence “CCGATTAACATCAGGGAAGTCCCTGATGTTAATCGGGTCTTGATTCGCTTGACGCTGCTG”, the binding signal in experiment [1] is 9.31 z-score; in experiment [2], 11.7 z-score; in experiment [3], 9.19 z-score; in experiment [4], 1.97 z-score; in experiment [5] it was 10.4 z-score; in experiment [6], 10.2 z-score. For the same sequence, the binding signal in experiment [7] is 6.58 z-score.
Take “CCGATTAACATCAAGGGTGGGAATGATGTTAATCGGGTCTTGATTCGCTTGACGCTGCTG”: the binding signal worked out at 1.69 z-score in experiment [1]; 1.84 z-score in experiment [2]; 1.42 z-score in experiment [3]; 2.88 z-score in experiment [4]; 1.66 z-score in experiment [5]; 2.63 z-score in experiment [6]. This sequence gave a binding signal in experiment [7] of 1.83 z-score.
As to “CCGATTAACATCAAGGGGAAAAATGATGTTAATCGGGTCTTGATTCGCTTGACGCTGCTG”, the binding signal in experiment [1] is 6.62 z-score; in experiment [2] it was 8.51 z-score; in experiment [3], 11 z-score; in experiment [4] it was 9.12 z-score; in experiment [5] it was 4.24 z-score; in experiment [6], 6.11 z-score. The same sequence came in with a binding signal in experiment [7] of 6.67 z-score.
Turning to “CCGATTAACATCACCGGGAATTCTGATGTTAATCGGGTCTTGATTCGCTTGACGCTGCTG”, the binding signal is 4.62 z-score in experiment [1]; 5.1 z-score in experiment [2]; 4.74 z-score in experiment [3]; 5.5 z-score in experiment [4]; 4.57 z-score in experiment [5]; 4.34 z-score in experiment [6]. In experiment [7], this sequence had a binding signal of 4.01 z-score.
